BoNT-A LC inh2 = inhibitors of Botulinum neurotoxin A light chain protease | multiplex microsphere protease substrate cleavage, flow cytometry | inhibition, % at 10 µM | 0.17% of 360,000 active | AID 588499; also: plate controls were buffer without enzyme for full effect and enzyme alone for no effect
FBA Mtb inh = Mtb fructose-bisphosphate aldolase inhibition | P9WQA3 | purified M. tuberculosis FBA, fluorescence read-out | inhibition, % at 1 µM | 2.3% of 360,000 active | AID 588726; in the data active = inhibition above about 27%;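 also: 0% = vehicle and 100% = reference inhibitor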
GDH-TPI counter-1 = GDH-TPI coupled enzyme inhibition counter-screen | 1.2% of 360,000 active | AID 588335 | GDH-TPI coupled enzyme counterscreen, NADH absorbance | inhibition, % at 4.8 µM; in the data active = inhibition above about 30%;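 also: 0% = DMSO wells and 100% = wells lacking the enzyme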
BoNT-F LC inh = BoNT F light chain protease inhibition. inhibition, % at 10 µM. Multiplex microsphere protease cleavage assay, flow cytometry. 0.22% of 360,000 active; in the data active = inhibition above about 35%, passing the limit was not always enough; inconclusive = no clear call, values can overlap the other calls; also: plate controls were buffer without enzyme for full effect and enzyme alone for no effect
Anthrax LF inh2 = anthrax lethal factor protease inhibition; P15917; multiplex microsphere protease cleavage assay, LF; inhibition, % at 10 µM; 0.12% of 360,000 active; also: plate controls were buffer without enzyme for full effect and enzyme alone for no effect
Autofluor counter = counter-screen for toxin protease inhibitors: compound fluorescence; compound autofluorescence counterscreen, microsphere flow cytometry; active compounds read high; fluorescence intensity (concentration not given with the values); 3.1% of 360,000 active; AID 624483; in the data active = fluorescence intensity above about 16000; inconclusive = no clear call, values can overlap the other calls
Mtb FBA inh conf = Mtb FBA inhibition, confirmed; 78% of 5,600 active; shares compounds with FBA Mtb inh; purified M. tuberculosis FBA, fluorescence read-out; inhibition, % at 1 µM; in the data active = inhibition above about 27%;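 also: 0% = vehicle wells and 100% = reference inhibitor wells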
GDH-TPI counter-2 = inhibits GDH-TPI coupling enzymes, flagging Mtb FBA hits; GDH-TPI coupled enzyme counterscreen, fluorescence; AID 652141; shares compounds with FBA Mtb inh; inhibition, % at 1 µM; 81% of 5,600 active; in the data active = inhibition above about 10%
GDH-TPI DR = inhibits GDH-TPI coupling enzymes in dose response; AID 652145; 79% of 170 active; shares compounds with FBA Mtb inh; IC50, µM; GDH-TPI coupled enzyme assay, fluorescence, artifact counterscreen; call rule not given here
* hit, by the source's call; ? = inconclusive; / = no result shown; + = active, no number. Shown are actives, neighbours in structure and some others; about 6.6% of the full set was active somewhere. Rule as the data show it, unless noted: active = inhibition above about 30%; inconclusive = no clear call, values can overlap the other calls; inactive = below that.

SMILES	BoNT-A LC inh2	FBA Mtb inh	GDH-TPI counter-1	BoNT-F LC inh	Anthrax LF inh2	Autofluor counter	Mtb FBA inh conf	GDH-TPI counter-2	others
Cc1cccn2c(=O)c(C=Nc3ccccc3)c(NCCO)nc12	0	39*	22	-2	2	8398	7	-2
CCOC(=O)C1(C)CCN1C(=O)CSc1ccccc1 (configuration not stated)	0	1	6	1	-8	3057	/	/
S=C(Nc1ccccn1)Nc1ccccc1Cl	0	1	-8	-6	-1	5504	/	/
O=c1cc(-c2cccs2)oc2ccc(Cl)cc12	-1	38*	38*	0	-1	22409*	156*	120*
COc1cccc(OCc2ccc(C(=O)NCC3CCCO3)cc2)c1 (configuration not stated)	0	-1	-1	-6	-1	2462	/	/
O=C1CCC(=O)N1c1nc2nc(-c3ccccc3)cc(-c3ccccc3)n2n1	1	66*	23	0	-7	3246	89*	62*
Cc1csc(NC(=O)CSc2nnc(CCNC(=O)c3ccc(Cl)c(Cl)c3)n2C)n1	0	3	-10	0	3	9778	/	/
CC(=O)Oc1ccc2c(=O)c(-c3ccccc3)c(C)oc2c1	0	43*	3	-11	-1	5518	49*	43*
CCn1c(/C=C/c2ccccc2)nc2ccccc21	1	58*	65*	9	-3	10220	+	+
OCc1ccc2c(c1)c(-c1ccc3c(c1)OCCO3)c(-c1ccccc1)n2-c1ccccc1	0	62*	-2	0	-6	3394	10	3	GDH-TPI DR=1.4*
COc1ccc(C2C3=C(CCCC3=O)Nc3c(-c4ccccc4)c(C)nn32)cc1 (configuration not stated)	-1	97*	45*	-4	1	22999*	169*	135*
CCOC(=O)Cn1nc(C(F)F)c(Br)c1C	-1	-8	-12	-4	4	4664	/	/
COc1ccc2oc(=O)c(C(=O)n3ccc(C)n3)cc2c1	1	40*	16	-1	4	7844	78*	54*
C=CCNc1ncnc2c1[nH]c1ccc(C)cc12	-1	42*	13	0	-6	8158	66*	52*
COC(=O)COc1ccc(S(=O)(=O)NCC2CCCO2)cc1Cl (configuration not stated)	1	1	10	-1	-3	10920	/	/
CCCc1ccccc1OCCNC(=O)c1cc(=O)n(C)c(=O)n1C	0	-2	-6	1	0	3247	/	/
N#Cc1c(N)n(CCOC(=O)c2cccc(Br)c2)c2nc3ccccc3nc12	4	45*	6	1	1	3719	50*	34*
COc1ccc2c(=O)c3ccccc3oc2c1	0	6	12	-1	-2	5184	/	/
Cc1ccc(-c2cnc(NC(=O)CCC(=O)N3CCCCC3)n2C)cc1	0	2	8	-4	-5	4122	/	/
CC1(C)Cc2c(c(-c3ccco3)nc3sc4c(NCCO)ncnc4c23)CO1	0	44*	30	-3	-1	2509	135*	101*
CN(C)c1ccc(P(=O)(OC2CCCCC2)C(O)c2ccccn2)cc1 (configuration not stated)	-1	68*	7	?	-8	3758	73*	79*
CCOC(=O)C(C)Oc1ccc2c(CC)cc(=O)oc2c1C (configuration not stated)	0	31*	2	2	-1	2392	74*	72*
CC1(C)CC(=O)c2cc(OCC(=O)O)ccc2O1	-2	64*	15	-4	-7	24044*	101*	75*
CCOC(=O)N1CCN(c2nnnn2-c2ccccc2)CC1	1	0	2	-16	2	4219	/	/
CCN(c1ccccc1)S(=O)(=O)c1ccc(N)c(OC)c1	0	2	0	6	1	3750	/	/
SMILES	BoNT-A LC inh2	FBA Mtb inh	GDH-TPI counter-1	BoNT-F LC inh	Anthrax LF inh2	Autofluor counter	Mtb FBA inh conf	GDH-TPI counter-2	others
COCc1cn(CC(=O)c2sc(NC(=O)C(C)(C)C)nc2C)nn1	1	/	/	-2	0	6138	/	/
O=c1oc(CCO)cc2ccc(C#Cc3ccsc3)cc12	0	45*	8	-11	0	3537	82*	52*
CC(C)N(C1=CC(=O)OC12CCCCC2)C(C)C	0	1	17	?	20	4461	/	/
CC1=CC2=NC(=O)CC(C)(C(=O)N(CC(=O)NC(C)(C)C)Cc3cccs3)N2C=C1 (configuration not stated)	0	101*	20	3	-2	9049	149*	125*
N#Cc1nc(-c2ccco2)oc1NCCc1ccccc1	0	41*	20	-1	-2	3363	49*	40*
O=C(Nc1cccnc1)C1CC(=O)N(c2ccc(F)cc2)C1 (configuration not stated)	-3	2	4	-12	2	4068	/	/
CCCCC(=O)Nc1ccc(C(=O)NNC(=O)c2ccco2)cc1	0	2	5	3	-9	5007	/	/
CCOC(=O)COc1ccc2c(c1)C(=O)CC(C)(C)O2	4	48*	20	5	-4	21356*	23	6	GDH-TPI DR=2.9*
N#Cc1nc(-c2ccccc2F)oc1NCCc1ccccn1	0	15	20	5	-1	3032	/	/
CC(CNC(=O)c1cccs1)c1ccc([N+](=O)[O-])cc1 (configuration not stated)	0	5	4	2	-5	3396	/	/
Cc1ccc(NC(=O)c2ccc(C(=O)c3ccccc3)cc2)nc1	4	-1	-6	8	0	?	/	/
COc1ccc(Cl)cc1NC(=O)CN(C)CC(=O)Nc1ccc(C)cc1Br	0	0	3	-2	0	3795	/	/
CC1(C(=O)O)CCC(C(=O)NC2CCCCC2)C1(C)C (configuration not stated)	1	1	6	13	1	5706	/	/
CCn1c(SCC(=O)N(C)CC(=O)Nc2ccc(OC)cc2)nnc1-c1ccco1	-1	-4	3	-12	?	?	/	/
CCN(CC)C(=O)COc1ccc2oc(C)c(C(=O)OC)c2c1	0	1	6	-6	0	3375	/	/
COc1ccc2[nH]c3c(NCCC4=CCCCC4)ncnc3c2c1	0	26	4	-6	-2	5051	/	/
